This is a sample that favours compounds with a hit; in the whole collection about 7.1% have one here.
SW480 rerep: inducers of DNA re-replication in SW480 colon cancer cells; SW480 DNA re-replication, Hoechst DNA content imaging, 48 h; Potency, µM (series often up to 46.1 µM), for the others: top-dose re-replication activation, hits mostly activators; 1.8% of 340,000 active; note: % of control where 0% means no effect; nearly all actives have a fitted effect of over 55% in size
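Compounds, transferred as 23 nL by pin tool, were incubated with cells for 48 hr; DNA content per nucleus was then quantified by Hoechst staining and fluorescence plate imaging.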
AT treatment: potential ataxia-telangiectasia treatment; Potency, µM (titrated, usually from 57.5 µM), for the others: at the highest dose activation, most hits filed as activators; 0.19% of 320,000 active; F2112 A-T fibroblasts, KAP-1 phosphorylation AlphaLISA; neocarzinostatin DNA damage 30 min before lysis; AID 485349; note: % of control where 0% means no effect; nearly all actives have a fitted effect of over 45% in size
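hTERT-immortalized A-T patient fibroblasts (F2112), 500 cells/well in OPTI-MEM, 1% FBS, got compounds for 60 min, then NCS for 30 min at 37C. Lysates were then assayed for phospho-KAP-1 by AlphaLISA (anti-pKAP1 donor, anti-KAP1 acceptor beads), 6 hr at 25C.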
ELG1 genotoxic: inducers of genotoxicity in HEK293T ELG1-luciferase cells; AID 504466; HEK293T ELG1-luciferase reporter, luminescence, 16 h; Potency, µM (top dose mostly 46 µM), inactives show at the top dose activity change, positive = activation, most hits filed as activators; 1.3% of 330,000 active; note: % of control where 0% means no effect; nearly all actives have a fitted effect of over 60% in size
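Screening used a luciferase reporter fused to human ELG1 in HEK293T cells. Luminescence was read on a CCD plate imager after 16 hr exposure and 30 min ONE-Glo incubation.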
ELG1 repair inh: blocks ELG1-dependent DNA repair in HEK293T cells. HEK293T ELG1-luciferase reporter, luminescence, 16 h; DNA damage induced by 5-fluorouridine. Potency, µM (highest dose often 46.1 µM), for inactives: at the highest dose activity change, negative = inhibition, usual class: inhibitors. 2.3% of 330,000 active. AID 504467; note: % is set by controls: 0 for no effect and ±100 for the full control effect; nearly all actives have a fitted effect of over 55% in size
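5-Fluorouridine DNA damage + compound/DMSO, 2,000 cells/well, 16 h, 37 °C/5% CO2. ONE-Glo, 30 min RT, luminescence. Readout = decrease in reporter signal.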
MCF10A rerep: DNA re-replication induction in MCF 10a cells; Potency, µM (series often up to 46.1 µM), inactives show at the top dose activity, positive = re-replication, most hits filed as activators; 2.9% of 350,000 active; MCF 10A DNA re-replication, Hoechst nuclear intensity, 48 h; note: % of control where 0% means no effect; nearly all actives have a fitted effect of over 50% in size
p53 reactivator: re-activators of mutant p53; H1299 p53-A138V BP100-luciferase reporter, luminescence, 24 h; Potency, µM (titrated, usually from 92.2 µM), for the others: top-dose activity change, positive = activation, actives largely listed as activators; 0.063% of 320,000 active; AID 504706; note: % of control where 0% means no effect; nearly all actives have a fitted effect of over 45% in size
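H1299 (p53-null), stable ts p53-A138V + BP100-Luc; 1000 cells/well, Opti-MEM/10% FBS; cpd 4 pt, 1:5; 24 h, 37 deg C, 5% CO2; detection reagent 10 min RT; luminescence.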
* hit, by the source's call. Calls come from the whole dose curve; as a rule, active = well fitted curve in the direction sought with a large enough effect; inconclusive = small, poorly fitted or top-dose-only effect, or another doubt; inactive = no such curve, though single readings can be large; an effect the other way counts as inactive or inconclusive. Potency is the fitted concentration of half-maximal effect.

`O=C(COC(=O)COc1ccccc1)NC12CC3CC(CC(C3)C1)C2` gave SW480 rerep -2%, AT treatment -2%, ELG1 genotoxic 2%, ELG1 repair inh 24%, MCF10A rerep -4% and p53 reactivator -2%.
`O=C(NNS(=O)(=O)c1ccccc1)c1csc(-c2cccnc2)n1` gave SW480 rerep -4%, AT treatment -8%, ELG1 genotoxic -8%, ELG1 repair inh 12µM*, MCF10A rerep 1% and p53 reactivator -4%.
Cc1ccc(S(=O)(=O)NC2CCCC2)cc1C was read as SW480 rerep -1%, AT treatment -1%, ELG1 genotoxic -1%, ELG1 repair inh 25%, MCF10A rerep -5% and p53 reactivator -1%.
For O=C(/C=C/c1ccccc1)NC(NC(=S)Nc1cccc(Cl)c1)C(Cl)(Cl)Cl (configuration not stated) the results were SW480 rerep inconclusive, AT treatment -3%, ELG1 genotoxic -6%, ELG1 repair inh inconclusive, MCF10A rerep 7.3µM* and p53 reactivator -26%.
Screening CSc1ccc(C(=O)NCC(c2ccco2)N(C)C)cc1[N+](=O)[O-] (configuration not stated) returned SW480 rerep -16%, AT treatment -7%, ELG1 genotoxic 0%, ELG1 repair inh 13%, MCF10A rerep -27% and p53 reactivator 4%.
S=C(N/N=C/c1ccccc1Cl)Nc1ccccc1 was read as SW480 rerep inconclusive, AT treatment 12%, ELG1 genotoxic 0%, ELG1 repair inh 11µM*, MCF10A rerep 10% and p53 reactivator 19%.
Screening Cn1c2ccccc2c(=O)c2ccc(-c3ccc4c(c3)OCO4)cc21 returned SW480 rerep inconclusive, AT treatment 22%, ELG1 genotoxic inconclusive, ELG1 repair inh inconclusive, MCF10A rerep 15µM* and p53 reactivator inconclusive.
COc1ccc(S(=O)(=O)N2CCCCCC2)cc1C(=O)N(C)Cc1c(F)cccc1Cl was read as SW480 rerep -1%, AT treatment 6%, ELG1 genotoxic -3%, ELG1 repair inh inconclusive, MCF10A rerep inconclusive and p53 reactivator -19%.
COc1ccc(CCn2c(C)ccc2C)cc1OC was read as AT treatment 0%, ELG1 genotoxic -1%, ELG1 repair inh -27% and p53 reactivator 1%.
CN(CC(=O)NNC(=O)Cc1ccccc1F)S(=O)(=O)c1ccc(Cl)cc1 was read as SW480 rerep -4%, AT treatment -1%, ELG1 genotoxic 1%, ELG1 repair inh -17%, MCF10A rerep 1% and p53 reactivator -6%.
CC(NC(=O)Oc1cccc2ccccc12)c1ccccc1 (configuration not stated) was read as SW480 rerep 2% and MCF10A rerep -4%.
Screening O=C(CSc1ncccn1)N1CCCCCC1 returned SW480 rerep -6%, AT treatment -1%, ELG1 genotoxic 4%, ELG1 repair inh inconclusive, MCF10A rerep -6% and p53 reactivator 9%.
`CCCCOc1ccc(C(=O)N2CCCC2)cc1` gave SW480 rerep -1%, AT treatment -2%, ELG1 genotoxic 18µM*, ELG1 repair inh inconclusive, MCF10A rerep 0% and p53 reactivator 15%.

Bioassay records as filed in PubChem.
